# Legend:
# Assay in all cases: DAPPL (digital affinity profiling via proximity ligation, sequencing); 10 mM Tris-HCl pH 7.5, 50 mM NaCl, 1 mM DTT, 4% glycerol, room temperature, 30 min; GST-TFs on glutathione beads, 16-mer random dsDNA library, 0.1% formaldehyde crosslink after washing; high values mean tight binding
# [1] = target: T1, FLI1 (Homo sapiens, UniProt Q01543 1-452); details: protein: recombinant; tags: N-terminal GST; dsDNA, one strand shown
# T1 sequence: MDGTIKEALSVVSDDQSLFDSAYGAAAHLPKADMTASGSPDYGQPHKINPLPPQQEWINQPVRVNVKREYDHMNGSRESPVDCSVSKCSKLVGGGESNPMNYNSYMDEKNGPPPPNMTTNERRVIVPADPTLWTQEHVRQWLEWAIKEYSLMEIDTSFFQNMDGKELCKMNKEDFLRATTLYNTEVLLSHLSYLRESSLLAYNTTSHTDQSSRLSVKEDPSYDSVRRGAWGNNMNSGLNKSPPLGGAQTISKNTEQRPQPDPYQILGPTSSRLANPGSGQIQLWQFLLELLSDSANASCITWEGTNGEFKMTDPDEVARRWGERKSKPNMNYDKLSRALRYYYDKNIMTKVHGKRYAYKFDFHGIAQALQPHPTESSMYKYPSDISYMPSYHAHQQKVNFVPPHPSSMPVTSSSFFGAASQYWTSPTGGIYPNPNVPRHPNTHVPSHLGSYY
# Outline: (§1)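 GST fusions of human transcription factors were expressed in yeast and captured with glutathione beads. Once given DNA barcodes and pooled alongside a tag-only sample, they were incubated for 30 min at room temperature with 200 nmole of a random double-stranded 16-mer DNA library in Tris/NaCl/DTT/glycerol buffer, then washed, crosslinked (0.1% formaldehyde), proximity-ligated, PCR-amplified and sequenced on an Illumina NextSeq500. The binding signal of each hexamer is its read frequency for a factor divided by its frequency for the tag-only sample.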
# [2] = target: T2, ELK1 (Homo sapiens, UniProt P19419 1-428); details: protein: recombinant; tags: N-terminal GST; dsDNA, one strand shown
# T2 sequence: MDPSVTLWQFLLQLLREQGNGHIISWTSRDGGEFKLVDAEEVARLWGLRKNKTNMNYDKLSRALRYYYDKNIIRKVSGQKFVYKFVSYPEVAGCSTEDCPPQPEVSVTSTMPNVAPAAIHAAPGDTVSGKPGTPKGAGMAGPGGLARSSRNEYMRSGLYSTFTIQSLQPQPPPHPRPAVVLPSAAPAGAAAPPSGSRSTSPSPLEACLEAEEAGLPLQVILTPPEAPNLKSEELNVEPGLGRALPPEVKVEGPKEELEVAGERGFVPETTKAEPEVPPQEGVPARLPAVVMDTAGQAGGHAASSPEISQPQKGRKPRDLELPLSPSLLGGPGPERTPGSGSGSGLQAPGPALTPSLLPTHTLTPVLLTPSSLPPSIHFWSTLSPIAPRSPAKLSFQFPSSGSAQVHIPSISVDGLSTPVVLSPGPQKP
# Outline: as §1
# [3] = target: T3, GABPA (Homo sapiens, UniProt Q06546 1-454); details: protein: recombinant; tags: N-terminal GST; dsDNA, one strand shown
# T3 sequence: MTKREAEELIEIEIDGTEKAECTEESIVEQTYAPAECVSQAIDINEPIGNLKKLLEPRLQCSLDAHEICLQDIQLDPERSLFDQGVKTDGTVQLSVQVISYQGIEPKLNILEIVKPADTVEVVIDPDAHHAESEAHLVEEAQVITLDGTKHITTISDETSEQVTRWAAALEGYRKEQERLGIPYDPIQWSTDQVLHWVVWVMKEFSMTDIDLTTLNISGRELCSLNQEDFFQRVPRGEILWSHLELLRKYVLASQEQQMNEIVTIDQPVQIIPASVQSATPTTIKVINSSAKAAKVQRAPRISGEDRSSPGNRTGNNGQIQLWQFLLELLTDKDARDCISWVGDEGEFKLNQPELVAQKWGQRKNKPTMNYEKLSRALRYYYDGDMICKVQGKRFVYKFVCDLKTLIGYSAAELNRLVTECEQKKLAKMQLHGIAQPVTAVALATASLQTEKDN
# Outline: as §1
# [4] = target: T4, ERG (Homo sapiens, UniProt P11308 1-479); details: protein: recombinant; tags: N-terminal GST; dsDNA, one strand shown
# T4 sequence: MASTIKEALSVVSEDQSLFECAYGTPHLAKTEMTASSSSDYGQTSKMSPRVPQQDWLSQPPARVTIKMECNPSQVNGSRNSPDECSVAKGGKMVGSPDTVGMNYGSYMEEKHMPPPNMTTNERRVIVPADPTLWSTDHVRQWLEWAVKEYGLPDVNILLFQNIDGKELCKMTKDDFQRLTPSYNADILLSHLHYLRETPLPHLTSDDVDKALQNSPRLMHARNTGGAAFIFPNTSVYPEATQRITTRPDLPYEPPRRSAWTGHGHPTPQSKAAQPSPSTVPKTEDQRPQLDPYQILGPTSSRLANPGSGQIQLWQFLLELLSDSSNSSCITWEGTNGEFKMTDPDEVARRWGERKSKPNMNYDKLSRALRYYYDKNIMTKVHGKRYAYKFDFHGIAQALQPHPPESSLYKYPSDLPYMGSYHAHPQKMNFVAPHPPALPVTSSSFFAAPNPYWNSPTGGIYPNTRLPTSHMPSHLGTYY
# Outline: as §1
# [5] = target: ELF1 (Homo sapiens, UniProt P32519 1-619); details: protein: recombinant; tags: N-terminal GST; dsDNA, one strand shown
# Outline: as §1
# [6] = target: T5, EHF (Homo sapiens, UniProt Q9NZC4 1-300); details: protein: recombinant; tags: N-terminal GST; dsDNA, one strand shown
# T5 sequence: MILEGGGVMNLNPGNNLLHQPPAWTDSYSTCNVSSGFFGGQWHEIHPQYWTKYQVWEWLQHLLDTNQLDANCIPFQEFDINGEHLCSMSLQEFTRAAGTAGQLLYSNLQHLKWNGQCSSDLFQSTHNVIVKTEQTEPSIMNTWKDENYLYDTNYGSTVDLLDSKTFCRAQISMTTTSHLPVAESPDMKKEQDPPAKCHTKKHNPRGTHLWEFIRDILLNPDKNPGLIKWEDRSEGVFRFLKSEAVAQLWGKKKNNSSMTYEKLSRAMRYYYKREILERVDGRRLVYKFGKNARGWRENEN
# Outline: as §1
# [7] = target: SPI1 (Homo sapiens, UniProt P17947 1-270); details: protein: recombinant; tags: N-terminal GST; dsDNA, one strand shown
# Outline: as §1
# [8] = target: SPIB (Homo sapiens, UniProt Q01892 1-262); details: protein: recombinant; tags: N-terminal GST; dsDNA, one strand shown
# Outline: as §1
# [9] = target: T6, ELK3 (Homo sapiens, UniProt P41970 1-407); details: protein: recombinant; tags: N-terminal GST; dsDNA, one strand shown
# T6 sequence: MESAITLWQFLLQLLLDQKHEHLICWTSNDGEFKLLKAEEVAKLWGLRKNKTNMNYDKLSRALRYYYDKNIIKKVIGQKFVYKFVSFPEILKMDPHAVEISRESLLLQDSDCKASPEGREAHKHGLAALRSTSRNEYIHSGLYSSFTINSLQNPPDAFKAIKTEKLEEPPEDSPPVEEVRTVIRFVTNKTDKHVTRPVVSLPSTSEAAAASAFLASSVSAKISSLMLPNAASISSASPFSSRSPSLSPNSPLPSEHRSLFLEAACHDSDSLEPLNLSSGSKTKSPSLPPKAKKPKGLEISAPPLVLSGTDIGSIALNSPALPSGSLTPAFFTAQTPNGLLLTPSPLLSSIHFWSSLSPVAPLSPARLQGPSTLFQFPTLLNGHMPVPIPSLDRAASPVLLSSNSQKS
# Outline: as §1
# [10] = target: T7, FEV (Homo sapiens, UniProt Q99581 1-238); details: protein: recombinant; tags: N-terminal GST; dsDNA, one strand shown
# T7 sequence: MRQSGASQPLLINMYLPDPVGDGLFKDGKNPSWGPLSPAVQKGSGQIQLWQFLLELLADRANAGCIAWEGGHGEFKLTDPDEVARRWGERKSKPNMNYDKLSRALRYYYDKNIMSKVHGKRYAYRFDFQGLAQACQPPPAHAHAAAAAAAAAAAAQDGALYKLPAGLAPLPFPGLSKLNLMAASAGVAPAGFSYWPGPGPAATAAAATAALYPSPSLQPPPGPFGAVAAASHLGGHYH
# Outline: as §1
# [11] = target: ETV5 (Homo sapiens, UniProt P41161 1-510); details: protein: recombinant; tags: N-terminal GST; dsDNA, one strand shown
# Outline: as §1
# [12] = target: HSF1 (Homo sapiens, UniProt Q00613 1-529); details: protein: recombinant; tags: N-terminal GST; chain copies: 3; dsDNA, one strand shown
# Outline: as §1
# [13] = target: T8, SPIC (Homo sapiens, UniProt Q8N5J4 1-248); details: protein: recombinant; tags: N-terminal GST; dsDNA, one strand shown
# T8 sequence: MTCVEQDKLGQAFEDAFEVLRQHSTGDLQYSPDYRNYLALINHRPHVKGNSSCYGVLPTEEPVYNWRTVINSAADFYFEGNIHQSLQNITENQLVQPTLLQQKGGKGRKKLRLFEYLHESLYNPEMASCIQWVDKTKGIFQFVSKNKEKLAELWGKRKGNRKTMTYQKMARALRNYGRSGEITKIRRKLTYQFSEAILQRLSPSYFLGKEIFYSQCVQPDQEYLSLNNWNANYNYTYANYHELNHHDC
# Outline: as §1
# [14] = target: ELF4 (Homo sapiens, UniProt Q99607 1-663); details: protein: recombinant; tags: N-terminal GST; dsDNA, one strand shown
# Outline: as §1
# [15] = target: T9, ELK4 (Homo sapiens, UniProt P28324-2 1-405); details: protein: recombinant; tags: N-terminal GST; dsDNA, one strand shown
# T9 sequence: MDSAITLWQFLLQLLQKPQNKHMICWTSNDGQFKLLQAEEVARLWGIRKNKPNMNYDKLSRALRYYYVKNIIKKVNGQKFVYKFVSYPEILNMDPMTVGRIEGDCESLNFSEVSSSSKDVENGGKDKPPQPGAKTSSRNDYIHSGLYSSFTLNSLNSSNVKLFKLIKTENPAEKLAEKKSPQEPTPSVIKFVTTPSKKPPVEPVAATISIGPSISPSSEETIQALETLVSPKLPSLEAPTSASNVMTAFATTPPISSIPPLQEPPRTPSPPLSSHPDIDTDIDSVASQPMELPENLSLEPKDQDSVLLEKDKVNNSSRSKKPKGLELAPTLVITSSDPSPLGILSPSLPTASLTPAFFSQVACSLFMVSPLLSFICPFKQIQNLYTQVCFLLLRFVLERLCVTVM
# Outline: as §1
# [16] = target: T10, ETV2 (Homo sapiens, UniProt O00321 1-342); details: protein: recombinant; tags: N-terminal GST; dsDNA, one strand shown
# T10 sequence: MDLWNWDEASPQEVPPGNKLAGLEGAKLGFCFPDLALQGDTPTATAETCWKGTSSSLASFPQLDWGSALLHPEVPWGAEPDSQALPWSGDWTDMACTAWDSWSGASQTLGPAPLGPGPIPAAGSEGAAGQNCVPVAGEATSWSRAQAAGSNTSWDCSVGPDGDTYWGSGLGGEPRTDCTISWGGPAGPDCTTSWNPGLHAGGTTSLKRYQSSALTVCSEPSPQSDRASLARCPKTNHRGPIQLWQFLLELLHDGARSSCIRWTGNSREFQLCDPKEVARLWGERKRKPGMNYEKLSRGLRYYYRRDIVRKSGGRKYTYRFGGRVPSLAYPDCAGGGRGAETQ
# Outline: as §1
# [17] = target: T11, ELF3 (Homo sapiens, UniProt P78545 1-371); details: protein: recombinant; tags: N-terminal GST; dsDNA, one strand shown
# T11 sequence: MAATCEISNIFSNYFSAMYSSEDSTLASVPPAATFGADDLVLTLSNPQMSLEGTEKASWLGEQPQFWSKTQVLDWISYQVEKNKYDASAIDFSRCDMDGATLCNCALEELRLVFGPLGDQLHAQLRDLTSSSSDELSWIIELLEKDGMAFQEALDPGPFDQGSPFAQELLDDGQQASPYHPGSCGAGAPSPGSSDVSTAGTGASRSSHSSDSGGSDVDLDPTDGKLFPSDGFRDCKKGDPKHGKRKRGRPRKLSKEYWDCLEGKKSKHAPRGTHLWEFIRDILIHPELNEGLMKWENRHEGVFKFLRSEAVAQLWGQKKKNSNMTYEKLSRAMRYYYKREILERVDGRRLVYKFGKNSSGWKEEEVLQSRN
# Outline: as §1
# [18] = target: CRX (Homo sapiens, UniProt O43186 1-299); details: protein: recombinant; tags: N-terminal GST; dsDNA, one strand shown
# Outline: as §1
# [19] = target: ETV1 (Homo sapiens, UniProt P50549 1-477); details: protein: recombinant; tags: N-terminal GST; dsDNA, one strand shown
# Outline: as §1
# SPIB, sequence (Q01892 whole entry): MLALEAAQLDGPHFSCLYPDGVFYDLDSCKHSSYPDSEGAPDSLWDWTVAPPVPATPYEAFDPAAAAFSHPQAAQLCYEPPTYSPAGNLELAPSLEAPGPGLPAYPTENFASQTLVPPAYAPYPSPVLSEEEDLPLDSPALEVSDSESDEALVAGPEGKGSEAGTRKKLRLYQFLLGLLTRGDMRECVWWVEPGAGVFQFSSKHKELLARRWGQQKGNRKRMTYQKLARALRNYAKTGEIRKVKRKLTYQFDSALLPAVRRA
# ELF4, sequence (Q99607 whole entry): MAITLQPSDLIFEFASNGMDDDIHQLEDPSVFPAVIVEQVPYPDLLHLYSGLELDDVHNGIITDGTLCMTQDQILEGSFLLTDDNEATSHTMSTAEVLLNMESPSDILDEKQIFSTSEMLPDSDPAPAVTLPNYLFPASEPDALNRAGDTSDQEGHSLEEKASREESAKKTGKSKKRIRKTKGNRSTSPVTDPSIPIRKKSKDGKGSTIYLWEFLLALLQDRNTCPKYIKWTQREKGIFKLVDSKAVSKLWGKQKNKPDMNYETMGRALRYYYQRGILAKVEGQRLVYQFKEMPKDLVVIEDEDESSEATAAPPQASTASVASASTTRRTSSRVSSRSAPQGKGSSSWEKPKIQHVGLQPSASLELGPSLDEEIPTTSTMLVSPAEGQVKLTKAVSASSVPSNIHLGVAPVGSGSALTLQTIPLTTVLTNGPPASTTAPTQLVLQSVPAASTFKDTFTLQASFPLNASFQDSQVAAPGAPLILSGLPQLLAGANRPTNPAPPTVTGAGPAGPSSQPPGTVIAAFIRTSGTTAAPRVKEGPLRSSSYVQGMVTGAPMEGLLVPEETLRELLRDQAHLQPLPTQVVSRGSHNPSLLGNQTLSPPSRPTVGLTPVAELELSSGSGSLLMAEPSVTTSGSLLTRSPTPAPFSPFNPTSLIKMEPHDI
# ETV5, sequence (P41161 whole entry): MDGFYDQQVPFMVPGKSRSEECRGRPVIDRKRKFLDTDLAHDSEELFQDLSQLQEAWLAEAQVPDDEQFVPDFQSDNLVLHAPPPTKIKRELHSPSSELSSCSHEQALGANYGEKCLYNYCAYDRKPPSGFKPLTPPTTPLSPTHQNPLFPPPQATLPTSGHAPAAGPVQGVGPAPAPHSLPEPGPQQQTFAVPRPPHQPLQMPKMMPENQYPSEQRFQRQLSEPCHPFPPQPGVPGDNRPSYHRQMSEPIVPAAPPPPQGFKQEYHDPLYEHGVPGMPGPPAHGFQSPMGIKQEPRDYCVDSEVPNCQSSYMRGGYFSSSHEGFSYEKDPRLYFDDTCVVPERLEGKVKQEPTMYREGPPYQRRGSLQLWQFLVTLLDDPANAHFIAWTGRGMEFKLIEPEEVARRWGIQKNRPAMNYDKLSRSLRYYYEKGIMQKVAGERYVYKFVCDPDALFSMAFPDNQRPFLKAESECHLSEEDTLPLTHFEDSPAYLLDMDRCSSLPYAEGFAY
# ELF1, sequence (P32519 whole entry): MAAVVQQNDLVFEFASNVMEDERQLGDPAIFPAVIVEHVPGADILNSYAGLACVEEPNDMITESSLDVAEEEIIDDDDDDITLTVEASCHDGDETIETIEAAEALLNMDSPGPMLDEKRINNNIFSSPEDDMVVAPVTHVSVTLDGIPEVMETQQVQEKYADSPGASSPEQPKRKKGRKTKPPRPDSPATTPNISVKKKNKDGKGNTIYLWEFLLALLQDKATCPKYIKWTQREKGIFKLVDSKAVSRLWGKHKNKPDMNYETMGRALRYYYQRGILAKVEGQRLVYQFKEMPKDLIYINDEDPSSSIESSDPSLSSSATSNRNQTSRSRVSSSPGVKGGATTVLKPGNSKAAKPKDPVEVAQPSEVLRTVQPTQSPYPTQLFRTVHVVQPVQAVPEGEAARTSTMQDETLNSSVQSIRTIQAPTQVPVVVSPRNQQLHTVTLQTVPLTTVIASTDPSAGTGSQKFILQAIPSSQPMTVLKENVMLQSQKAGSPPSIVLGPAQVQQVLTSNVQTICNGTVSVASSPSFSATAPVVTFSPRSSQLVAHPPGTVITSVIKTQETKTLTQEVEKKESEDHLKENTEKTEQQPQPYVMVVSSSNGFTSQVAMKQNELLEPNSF
# HSF1, sequence (Q00613 whole entry): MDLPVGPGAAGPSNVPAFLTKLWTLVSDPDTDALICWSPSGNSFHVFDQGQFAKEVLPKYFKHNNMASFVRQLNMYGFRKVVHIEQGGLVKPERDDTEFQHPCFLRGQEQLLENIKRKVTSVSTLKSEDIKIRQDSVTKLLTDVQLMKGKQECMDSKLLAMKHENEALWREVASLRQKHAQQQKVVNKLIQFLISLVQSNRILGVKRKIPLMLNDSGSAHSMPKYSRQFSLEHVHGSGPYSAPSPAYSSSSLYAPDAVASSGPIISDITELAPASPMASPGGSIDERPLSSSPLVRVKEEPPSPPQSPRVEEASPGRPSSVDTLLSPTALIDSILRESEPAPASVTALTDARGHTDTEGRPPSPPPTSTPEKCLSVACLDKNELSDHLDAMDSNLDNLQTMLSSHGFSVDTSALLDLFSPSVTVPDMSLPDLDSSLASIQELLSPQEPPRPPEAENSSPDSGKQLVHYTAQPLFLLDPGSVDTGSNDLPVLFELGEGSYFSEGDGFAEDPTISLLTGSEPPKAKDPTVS
# CRX, sequence (O43186 whole entry): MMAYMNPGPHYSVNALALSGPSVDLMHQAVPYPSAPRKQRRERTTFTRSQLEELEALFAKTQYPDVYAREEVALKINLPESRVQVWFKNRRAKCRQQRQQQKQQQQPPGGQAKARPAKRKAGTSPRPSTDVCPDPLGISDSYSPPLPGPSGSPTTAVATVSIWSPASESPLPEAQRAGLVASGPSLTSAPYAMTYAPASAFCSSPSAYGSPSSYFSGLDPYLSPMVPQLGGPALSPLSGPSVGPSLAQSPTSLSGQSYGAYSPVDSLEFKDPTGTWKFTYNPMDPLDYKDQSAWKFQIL
# ETV1, sequence (P50549 whole entry): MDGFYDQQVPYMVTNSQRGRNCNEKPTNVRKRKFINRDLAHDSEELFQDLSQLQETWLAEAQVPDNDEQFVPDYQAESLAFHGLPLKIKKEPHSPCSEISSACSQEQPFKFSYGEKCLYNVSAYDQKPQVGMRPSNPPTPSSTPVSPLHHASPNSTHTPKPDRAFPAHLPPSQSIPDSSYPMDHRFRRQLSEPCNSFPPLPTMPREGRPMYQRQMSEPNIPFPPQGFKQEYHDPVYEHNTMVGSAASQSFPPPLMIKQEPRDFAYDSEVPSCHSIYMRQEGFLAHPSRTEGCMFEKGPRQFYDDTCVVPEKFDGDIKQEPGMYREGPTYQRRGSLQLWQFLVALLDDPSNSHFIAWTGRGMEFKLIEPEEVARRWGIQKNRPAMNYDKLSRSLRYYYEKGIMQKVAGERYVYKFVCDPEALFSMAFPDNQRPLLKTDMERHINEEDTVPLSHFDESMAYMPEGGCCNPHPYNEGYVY
sequence,measurement,setting,value
TCCCCG,binding signal,[1],"1.15 fold enrichment (6-mer frequency, TF over GST control)"
same,binding signal,[2],"1.22 fold enrichment (6-mer frequency, TF over GST control)"
same,binding signal,[3],"1.32 fold enrichment (6-mer frequency, TF over GST control)"
same,binding signal,[4],"1.2 fold enrichment (6-mer frequency, TF over GST control)"
same,binding signal,[5],"1.23 fold enrichment (6-mer frequency, TF over GST control)"
same,binding signal,[6],"1.35 fold enrichment (6-mer frequency, TF over GST control)"
same,binding signal,[7],"1.18 fold enrichment (6-mer frequency, TF over GST control)"
same,binding signal,[8],"1.13 fold enrichment (6-mer frequency, TF over GST control)"
same,binding signal,[9],"1.13 fold enrichment (6-mer frequency, TF over GST control)"
same,binding signal,[10],"1.17 fold enrichment (6-mer frequency, TF over GST control)"
same,binding signal,[11],"1.22 fold enrichment (6-mer frequency, TF over GST control)"
same,binding signal,[12],"1.16 fold enrichment (6-mer frequency, TF over GST control)"
same,binding signal,[13],"1.04 fold enrichment (6-mer frequency, TF over GST control)"
same,binding signal,[14],"1.22 fold enrichment (6-mer frequency, TF over GST control)"
same,binding signal,[15],"1.12 fold enrichment (6-mer frequency, TF over GST control)"
same,binding signal,[16],"1.26 fold enrichment (6-mer frequency, TF over GST control)"
same,binding signal,[17],"1.27 fold enrichment (6-mer frequency, TF over GST control)"
same,binding signal,[18],"1.21 fold enrichment (6-mer frequency, TF over GST control)"
same,binding signal,[19],"1.13 fold enrichment (6-mer frequency, TF over GST control)"

# From publication PMC7862700, “An all-to-all approach to the identification of sequence-specific readers for epigenetic DNA modifications on cytosine”
